What follows are molecules tested on ULK2. Conditions: concentration: 1 μM, replicates: in singlicate; n = 1.
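Further: KINOMEscan kinase panel screen.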

SMILES	%Inh [%]
COC(=O)Nc1nc2cc(Oc3ccc(NC(=O)Nc4cccc(SC)c4)cc3)ccc2[nH]1.Cl [GW697999]	0
Cc1ccc(O)cc1Nc1ccnc2cc(-c3ccc(CN4CCCCC4)o3)ccc12 [GW557777]	0
CN(c1ccc2c(c1)nc(NCc1ccccc1)n2C)c1ccnc(Nc2ccc(CS(C)(=O)=O)cc2)n1.Cl [GW811603]	16
COc1cccc(C2=C(Nc3cccc(O)c3)C(=O)NC2=O)c1 [SB-390771]	0
CC(C)NCC(Cc1ccccc1)NC(=O)c1cc(Br)c(-c2ccnc3[nH]ccc23)s1.Cl.Cl (centres unmarked) [GSK1383281]	0
Cc1ccc(O)cc1Nc1ccnc2ccc(C(C)(C)C)cc12 [GW856805]	30
NCCC(NC(=O)c1cc(Br)c(-c2ccnc3[nH]ccc23)s1)c1ccccc1.O=C(O)C(F)(F)F.O=C(O)C(F)(F)F (centres unmarked) [GSK1307810]	8
COc1ccc(C2=C(Nc3cccc(O)c3)C(=O)NC2=O)cc1 [SB-390766]	0
O=C(O)C(F)(F)F.O=c1[nH]ccc2nc(N[C@@H]3CCNC3)nc(Nc3cc(Cl)cc(Cl)c3)c12 [GSK2188764]	99.9
Cc1ccc(C)c(NC(=O)Nc2ccc(C)c(-c3ccc(C(=O)Nc4ccncc4)cc3)c2)c1 [GSK1398473]	0
Cn1cc(-c2ccc3c(c2)CCN3C(=O)Cc2cc(F)cc(F)c2F)c2c(N)ncnc21 [GSK2634140]	0
N#Cc1cnc2cc(-c3cnc(CNCCN4CCOCC4)s3)ccc2c1Nc1ccc(Oc2ccccc2)cc1 [GW664114]	0
CN1CCN(Cc2ccc(NC(=O)Nc3ccc(N(C)c4ccnc(Nc5ccc(CS(C)(=O)=O)cc5)n4)cc3)cc2)CC1.Cl [GW827654]	51
Fc1cc(Cl)ccc1Nc1ccnc2cc(-c3ccc(CN4CCOCC4)o3)ccc12 [GW560109]	8
Cl.N#CCc1ccc(Nc2nccc(Nc3ccc(Oc4ccccc4)cc3)n2)cc1 [GW639905]	0
CN(c1ccc(F)c(NC(=O)c2cccc(OC(C)(C)C#N)c2Cl)c1)c1ccc2nc(NC(=O)C3CC3)sc2n1	0
CN(C)c1ncnc2nc[nH]c12 [SKF-31736]	42
O=C(Nc1c(F)cccc1F)c1cc(C(=O)c2ccccc2F)c[nH]1 [GSK1326180]	0
Nc1ncc(-c2ccc3nccc(-c4ccncc4)c3c2)cc1S(=O)(=O)N1CCCCC1 [GSK1693850]	0
Fc1cc(Cl)ccc1Nc1ccnc2cc(-c3ccc(CN4CCSCC4)o3)ccc12 [GW560106]	0
CS(=O)(=O)c1cccc(CNc2nc(Nc3ccc4c(c3)CCC(=O)N4)ncc2C(F)(F)F)c1	70
COC(=O)Nc1nc2ccc(Oc3ccc(CC(=O)Nc4cc(C(F)(F)F)ccc4F)cc3)cc2[nH]1 [GW680903]	0
Cl.Cl.NC(CNC(=O)c1cc(Br)c(-c2ccnc3[nH]ccc23)s1)c1ccccc1 (centres unmarked) [GSK1322949]	0
